“And” between values parts separate entries of the source, which are not always exact repeats. Identical values can stand only once. Results filed as inconclusive are left out. The source made the active and inactive calls. Unless noted, calls follow the shape of the dose curve; as a rule, active = well fitted curve in the direction sought with a large enough effect in the repeat runs; inconclusive = weak or mixed curves; inactive = no such curve, though single readings can be large; an effect the other way counts as inactive or inconclusive.
Assays:
[1] = qHTS assay for small molecule agonists of the p53 signaling pathway (AID 651631; calls by dose curve; also: nearly all actives have a fitted effect of over 15% in size; also: potency is read from the fitted curve at half-maximal effect)
Outline: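 Stably transfected HCT-116 cells (beta-lactamase behind p53 response elements) get compounds after a 5 h settling period; 16 h later at 37 °C, FRET substrate is loaded and fluorescence read after 2 h.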

[2] = qHTS assay for small molecules that induce genotoxicity in human embryonic kidney cells expressing luciferase-tagged ATAD5 (AID 651632); also: nearly all actives have a fitted effect of over 15% in size; also: potency is read from the fitted curve at half-maximal effect
Outline: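 DMSO vehicle served as the control. HEK293T reporter cells, 16 hr at 37C, then 30 min Amplite at room temperature; ATAD5 induction is measured as luciferase activity.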

[3] = qHTS assay for small molecule agonists of the p53 signaling pathway - cell viability (AID 651633; calls by dose curve;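 also: p53RE-bla HCT reporter cells with a stable beta-lactamase p53 reporter; series mostly up to about 83 µM; nearly all actives have a fitted effect of over 30% in size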)
Outline: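 p53RE-bla cells were treated with compound for 16 hours at 37 C. Cytotoxicity was then measured as CellTiter-Glo luminescence after 30 min at room temperature.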

[4] = qHTS assay for small molecules that induce genotoxicity in human embryonic kidney cells expressing luciferase-tagged ATAD5 - cell viability (AID 651634; calls by dose curve; also: nearly all actives have a fitted effect of over 25% in size)
Outline: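 Here HEK293T cells with the ATAD5 luciferase reporter are incubated with test compounds for 15.5 hr, and cytotoxicity is then gauged by measuring protease activity in live cells using fluorescence.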

[5] = qHTS assay for small molecule disruptors of the mitochondrial membrane potential - cell viability (AID 720634; calls by dose curve;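 also: human HepG2 liver cancer cells; series mostly up to about 83 µM; nearly all actives have a fitted effect of over 20% in size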)
Outline: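 Viability of HepG2 cells is scored from ATP content by luminescence; cells are exposed to compound for 1 hr at 37 C and 5% CO2, then dosed with m-MPI dye before the CellTiter-Glo reagent.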

[6] = qHTS assay for small molecule disruptors of the mitochondrial membrane potential (AID 720635); also: potency is read from the fitted curve at half-maximal effect
Outline: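 HepG2 cells exposed to compound 1 hr at 37C, then Mito-MPS dye 30 min. Ratio read of aggregate (540/590 nm) versus monomer (490/535 nm) fluorescence.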

[7] = qHTS assay to test for compound auto fluorescence at 590 nm (red) in HepG2 cells (AID 720674)
Outline: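 Fluorescence at 590 nm emission following 540 nm excitation was recorded from HepG2 wells one hour after compound transfer, with DMSO-only wells as vehicle and Rose Bengal sodium equivalency as the scale.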

[8] = qHTS assay to test for compound auto fluorescence at 535 nm (green) in HepG2 cells (AID 720675)
[9] = qHTS assay to test for compound auto fluorescence at 460 nm (blue) in HEK293 cells (AID 720678)
Outline: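 HEK293 cells (2,000 per well, medium with 10% dialyzed FBS) attached for 4-5 hr at 37C, then received compound and stood overnight at 37C, 5% CO2. Blue fluorescence was read at Ex/Em 405/460 nm and expressed relative to triamterene.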

[10] = qHTS assay to test for compound auto fluorescence at 590 nm (red) in HEK293 cells (AID 720679)
Outline: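 HEK293 cells (2,000/well, medium with 10% dialyzed FBS) attached for 4-5 hr at 37C, received 23 nL compound and were incubated overnight at 37C, 5% CO2. Red fluorescence was then read at 540/590nm Ex/Em, referenced to Rose Bengal sodium.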

[11] = qHTS assay to test for compound auto fluorescence at 535 nm (green) in HEK293 cells (AID 720680)
[12] = qHTS assay to test for compound auto fluorescence at 460 nm (blue) in HEK293 cell free culture (AID 720681)
Outline: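 Compounds were added to cell-free DMEM with 10% FBS and fluorescence read directly. The blue channel used 405 nm excitation and 460 nm emission, with triamterene as the reference fluorophore.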

[13] = qHTS assay to test for compound auto fluorescence at 535 nm (green) in HEK293 cell free culture (AID 720682)
Outline: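 Using fluorescein as calibrant, autofluorescence was quantified at 485/535 nm in cell-free DMEM containing 10% FBS after pintool addition of compound or vehicle.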

[14] = qHTS assay to test for compound auto fluorescence at 590 nm (red) in HEK293 cell free culture (AID 720683)
Outline: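 Cell-free wells of DMEM with 10% FBS received compound, and intrinsic fluorescence was read at excitation/emission 540/590 nm. Values expressed as equivalence to Rose Bengal sodium.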

[15] = qHTS assay to test for compound auto fluorescence at 590 nm (red) in HepG2 cell free culture (AID 720684)
Outline: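 Auto fluorescence equivalency versus Rose Bengal sodium, red channel Ex/Em 540/590 nm; compounds in cell-free MEM/10% FBS; DMSO vehicle control.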

[16] = qHTS assay to test for compound auto fluorescence at 460 nm (blue) in HepG2 cell free culture (AID 720685)
Outline: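 Cell-free plates of MEM plus 10% FBS received 23 nL compound or DMSO vehicle; blue-channel (405/460 nm) intensity scored against triamterene as reference fluorophore.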

[17] = qHTS assay to test for compound auto fluorescence at 535 nm (green) in HepG2 cell free culture (AID 720686)
[18] = qHTS assay to test for compound auto fluorescence at 460 nm (blue) in HepG2 cells (AID 720687)
Outline: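 HepG2 cells in MEM with 10% FBS, attached overnight at 37 C, were exposed to compound or DMSO for 1 hr at 37 C, 5% CO2. Blue fluorescence was read at 405/460 nm, with triamterene as reference fluorophore.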

[19] = target: Glucocorticoid receptor (Homo sapiens) (UniProt P04150); assay: qHTS assay to identify small molecule agonists of the glucocorticoid receptor (GR) signaling pathway (AID 720691; active = well fitted activation curve with a large enough effect in the signal ratio in the repeat runs, not every such curve was filed as active; the % refers to the signal ratio)
Glucocorticoid receptor (Homo sapiens), sequence (P04150 whole entry, looked up): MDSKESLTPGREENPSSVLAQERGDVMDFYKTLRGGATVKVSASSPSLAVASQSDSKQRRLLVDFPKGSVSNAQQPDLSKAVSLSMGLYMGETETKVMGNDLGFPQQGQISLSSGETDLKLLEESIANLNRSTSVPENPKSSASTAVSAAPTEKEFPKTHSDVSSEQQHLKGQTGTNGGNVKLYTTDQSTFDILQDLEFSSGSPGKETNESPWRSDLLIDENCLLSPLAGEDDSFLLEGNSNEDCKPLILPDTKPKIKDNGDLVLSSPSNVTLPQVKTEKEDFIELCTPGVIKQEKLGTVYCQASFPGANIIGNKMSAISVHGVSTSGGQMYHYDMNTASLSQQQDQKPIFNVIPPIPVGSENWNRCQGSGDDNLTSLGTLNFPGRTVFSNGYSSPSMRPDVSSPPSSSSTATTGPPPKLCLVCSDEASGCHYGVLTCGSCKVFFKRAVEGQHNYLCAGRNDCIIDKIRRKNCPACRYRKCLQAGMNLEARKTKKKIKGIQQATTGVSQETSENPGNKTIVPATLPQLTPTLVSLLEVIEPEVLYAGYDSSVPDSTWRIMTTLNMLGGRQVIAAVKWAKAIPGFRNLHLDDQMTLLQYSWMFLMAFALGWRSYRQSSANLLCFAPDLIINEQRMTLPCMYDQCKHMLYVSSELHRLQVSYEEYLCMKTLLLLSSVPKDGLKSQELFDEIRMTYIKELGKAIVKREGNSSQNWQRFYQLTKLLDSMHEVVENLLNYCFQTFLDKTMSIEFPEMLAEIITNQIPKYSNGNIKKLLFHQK
Outline: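 Compounds in DMSO, alongside positive controls, were added to GR-bla HeLa reporter cells and incubated 18 h at 37 C; GRE-driven beta-lactamase was detected by fluorescence after 2 h with FRET substrate at room temperature.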

[20] = target: Glucocorticoid receptor (Homo sapiens) (UniProt P04150); assay: qHTS assay to identify small molecule antagonists of the glucocorticoid receptor (GR) signaling pathway (AID 720692; active = well fitted inhibition curve with a large enough effect in the signal ratio in the repeat runs, not every such curve was filed as active; the % refers to the signal ratio)
Outline: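 In a 1536-well cell format, compounds were added 4 h after seeding GR-bla HeLa cells, together with dexamethasone at 5 nM final; reporter activity was measured by FRET-substrate fluorescence following 18 h at 37 C.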
% is scaled to controls: 0 for no effect and ±100 for the full control effect.

C=CCCCCCC
inactive: Potency [1] | Potency [2] | Potency [3] | Potency [4] | Potency [5] | Potency [6] | outcome [7] | outcome [8] | Potency [9] | outcome [10] | outcome [11] | Potency [12] | outcome [13] | outcome [14] | outcome [15] | Potency [16] | outcome [17] | Potency [18] | Potency [19] | Potency [20]

CCCCCCOC(=O)CCC
inactive: Potency [1] | Potency [2] | Potency [3] | Potency [4] | Potency [5] | Potency [6] | outcome [8] | Potency [9] | outcome [10] | outcome [11] | outcome [13] | outcome [14] | outcome [15] | Potency [16] | outcome [17] | Potency [18]

C[Si](C)O[Si](C)(C)O[Si](C)(C)O[Si](C)C
inactive: Potency [1] | Potency [2] | Potency [3] | Potency [4] | Potency [5] | outcome [7] | outcome [8] | Potency [9] | outcome [10] | outcome [11] | Potency [12] | outcome [13] | outcome [14] | outcome [15] | Potency [16] | outcome [17] | Potency [18] | Potency [19] | Potency [20]

CC1=CC(=O)/C(=C(/C)O)C(=O)O1
inactive: Potency [1] | Potency [2] | Potency [3] | Potency [4] | Potency [5] | outcome [7] | outcome [8] | Potency [9] | outcome [10] | outcome [11] | Potency [12] | outcome [13] | outcome [14] | outcome [15] | Potency [16] | outcome [17] | Potency [18] | Potency [19] | Potency [20]

CCCCCCCCCC=O
inactive: Potency [1] | Potency [2] | Potency [3] | Potency [4] | Potency [5] | outcome [7] | outcome [8] | Potency [9] | outcome [10] | outcome [11] | Potency [12] | outcome [13] | outcome [14] | outcome [15] | Potency [16] | outcome [17] | Potency [18]

CC/C(=C\C(=N/O)C(N)=O)C(C)[N+](=O)[O-] (stereo not given)
inactive: Potency [1] | Potency [2] | Potency [3] | Potency [4] | Potency [5] | Potency [6] | outcome [7] | outcome [8] | Potency [9] | outcome [10] | outcome [11] | Potency [12] | outcome [13] | outcome [14] | outcome [15] | Potency [16] | outcome [17] | Potency [18] | Potency [20]

FC(F)(F)C(F)(F)C(F)(F)C(F)(F)C(F)(F)C(F)(F)CCI
inactive: Potency [1] | Potency [2] | Potency [3] | Potency [4] | Potency [5] | Potency [6] | outcome [7] | outcome [8] | Potency [9] | outcome [10] | outcome [11] | Potency [12] | outcome [13] | outcome [14] | outcome [17] | Potency [18]

CCCCOc1cc(C(=O)OCCN(CC)CC)ccc1N
inactive: Potency [1] | Potency [2] | Potency [3] | Potency [4] | Potency [5] | fluorescence, relative to Rose Bengal [7] -0.373% [at 18.6 µM] | fluorescence, % of fluorescein control [8] -0.0083% [at 18.6 µM] | fluorescence, % of triamterene [9] 0.0068% [at 18.6 µM] | fluorescence, % of fluorescent control [10] 0.112% [at 18.6 µM] | fluorescence, % of fluorescein [11] 0.0482% [at 18.6 µM] | fluorescence, % of fluorescent control [12] -0.116% [at 18.6 µM] | activity change [13] -0.0782% [at 18.6 µM] | fluorescence, % of fluorescent control [14] -0.0563% [at 18.6 µM] | fluorescence, % of Rose Bengal [15] 0.59% [at 18.6 µM] | fluorescence, % of fluorescent control [16] 0.0523% [at 18.6 µM] | fluorescence, % of fluorescein control [17] 0.0068% [at 18.6 µM] | fluorescence, % of fluorescent control [18] -0.135% [at 18.6 µM] | Potency [20]

CC(C)(C)c1ccc(S)cc1
inactive: Potency [1] | Potency [2] | Potency [3] | Potency [4] | Potency [5] | outcome [7] | outcome [8] | Potency [9] | outcome [10] | outcome [11] | Potency [12] | outcome [13] | outcome [14] | outcome [15] | Potency [16] | outcome [17] | Potency [18]

O=C1[C@H](CC[C@H](O)c2ccc(F)cc2)[C@@H](c2ccc(O)cc2)N1c1ccc(F)cc1
active: Potency [6] 23.7 µM
inactive: Potency [1] | Potency [2] | Potency [3] | Potency [4] | Potency [5] | outcome [7] | outcome [8] | Potency [9] | outcome [10] | outcome [11] | Potency [12] | outcome [13] | outcome [14] | outcome [15] | Potency [16] | Potency [18]

Nc1ccc(C(=O)Nc2ccccc2N)cc1
active: Potency [1] 10.6 µM | Potency [2] 8.41 µM | Potency [6] 13.3 µM
inactive: Potency [3] | Potency [4] | Potency [5] | outcome [7] | outcome [8] | Potency [9] | outcome [10] | outcome [11] | Potency [12] | outcome [13] | outcome [14] | outcome [15] | outcome [17] | Potency [18]

O=C(O)Cc1sc(-c2ccccc2)nc1-c1ccc(Cl)cc1
inactive: Potency [1] | Potency [2] | Potency [3] | Potency [4] | Potency [5] | outcome [7] | outcome [8] | Potency [9] | outcome [10] | outcome [11] | Potency [12] | outcome [13] | outcome [14] | outcome [15] | Potency [16] | outcome [17] | Potency [18] | Potency [20]
active: Potency [6] 24.8 µM and 23.7 µM and 26.6 µM

Cc1c(Cn2ccnc2)c2ccccc2n1CCC(=O)O
inactive: Potency [1] | Potency [2] | Potency [3] | Potency [4] | Potency [5] | Potency [6] | outcome [7] | outcome [8] | Potency [9] | outcome [10] | outcome [11] | outcome [13] | outcome [14] | Potency [16] | Potency [18] | Potency [19] | Potency [20]

CC(C)c1cccc(C(C)C)c1NC(=O)NS(=O)(=O)c1cc(C(C)(C)O)co1
inactive: Potency [1] | Potency [2] | Potency [3] | Potency [4] | Potency [5] | outcome [7] | outcome [8] | Potency [9] | outcome [10] | outcome [11] | Potency [12] | outcome [13] | outcome [14] | outcome [15] | Potency [16] | outcome [17] | Potency [18] | Potency [19] | Potency [20]

Reference: PubChem BioAssay (Tox21)
